# Data published in PubChem BioAssay AID449762 (Southern Research Specialized Biocontainment Screening …, 2010).
# Hit rate of the full screen: of about 330,000 compounds, about 1,900 (0.58%) were called active. Not shown: some 4% with an inconclusive outcome. Rule as the data show it: inconclusive = inhibition above about 70% without an active follow-up result; inactive = below that. A selection follows. Measured potencies and affinities stand elsewhere.
# Assay: M. tuberculosis growth inhibition, HTS (AID 449762);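 also: bacterial growth assessed after seven days of incubation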
# Details: M. tuberculosis H37Rv growth inhibition, 7H9 media; at 25 µM; active compounds read high
row,SMILES,inhibition
1,Cn1c(=O)c2c(nc(CN3CCN(c4ccc(F)cc4)CC3)n2Cc2ccccc2F)n(C)c1=O,-1.15% (inactive)
2,Cc1cc(C(=O)OCC(=O)Nc2cccnc2Cl)c2ccccc2n1,3.92% (inactive)
3,COc1ccc(OC)c(C(=O)NC(CC(N)=O)c2ccc(NCC3CC3)c([N+](=O)[O-])c2)c1 (configuration not stated),8.73% (inactive)
4,COc1ccc(CCNc2ccc(C(CC(N)=O)NC(=O)c3cc(OC)ccc3OC)cc2[N+](=O)[O-])cc1 (configuration not stated),-2.34% (inactive)
5,Cc1cc(C(=O)COc2ccc3ccc(=O)oc3c2)c(C)n1C,-2.83% (inactive)
6,Cc1cc(-n2c(C)cc(C(=O)COc3ccc(F)c(F)c3)c2C)no1,12.9% (inactive)
7,Cc1ccc(Cl)cc1N1CCN(Cc2cc3c(cc2O)CCC3)CC1,-2.77% (inactive)
8,COc1cccc(CN(C)C(=O)c2cc(S(=O)(=O)NCc3ccccc3)ccc2C)c1OC,-0.57% (inactive)
9,COc1ccc(-c2nc(C#N)c(NCc3cccnc3)o2)cc1OC,-2.1% (inactive)
10,COc1ccc(-c2nn(-c3ccccc3F)cc2CNCCn2nc(C)cc2C)cc1,63.9% (inactive)
11,Cc1ccc(-n2cc(CNCCN3CCOC3=O)c(-c3ccc(F)cc3)n2)cc1,6% (inactive)
12,O=C(CS(=O)(=O)c1ccccc1)Nc1ccc(Cl)cn1,-23.7% (inactive)
13,O=C(CCNC(=O)N1CC(=O)Nc2ccccc21)Nc1ccc(F)c(Cl)c1,1.86% (inactive)
14,Nc1nc(SCc2c(F)cccc2Cl)[nH]c(=O)c1-c1ccccc1,3.32% (inactive)
15,CCC(=O)N1c2ccc(S(=O)(=O)CCC(=O)N3CCN(c4ccccc4F)CC3)cc2CC1C (configuration not stated),-7.68% (inactive)
16,CCOC(=O)N1CCN(C(=O)CCS(=O)(=O)c2ccc3c(c2)CC(C)N3C(=O)CC)CC1 (configuration not stated),7.71% (inactive)
17,CCCCn1c(N)c(N(CC(C)C)C(=O)CCCc2nc3ccccc3s2)c(=O)[nH]c1=O,-2.46% (inactive)
18,Cc1cc(C)n(S(=O)(=O)c2ccc3oc(=O)ccc3c2)n1,2.71% (inactive)
19,CCCCC(=O)NC(Nc1sc2c(c1C(N)=O)CCCC2)(C(=O)OCC)C(F)(F)F (configuration not stated),5.17% (inactive)

row,SMILES,inhibition
1,Cc1ccc(-n2nnnc2SCC(=O)c2c(N)n(C3CC3)c(=O)[nH]c2=O)c(C)c1,-6.46% (inactive)
2,COc1ccc(C(=O)C2CCCN(C3CSCCSC3)C2)c(OC)c1 (configuration not stated),5.9% (inactive)
3,COc1ccc(C(=O)C2CCCN(C3CSCCSC3)C2)cc1OC (configuration not stated),-3.92% (inactive)
4,CCOC(=O)c1c(C)nc2sc(C(N)=O)c(N)c2c1-c1ccc(OC)cc1,-6.87% (inactive)
5,NC(=O)CCN(Cc1ccccc1)S(=O)(=O)c1ccccc1,-1.39% (inactive)
6,CCCCNC(=O)COC(=O)CNC(=O)c1cc(Cl)cc([N+](=O)[O-])c1,6.26% (inactive)
7,C=CCn1cnc2c(oc3ccccc32)c1=O,0.22% (inactive)
8,c1ccc(CNc2ncnc3c2cnn3-c2ccccc2)cc1,-6.95% (inactive)
9,c1ccc(-n2ncc3c(N4CCCCC4)ncnc32)cc1,-3.33% (inactive)
10,CCCCNc1ncnc2c1cnn2-c1ccccc1,11.5% (inactive)
11,CCN1CCN(c2ncnc3c2cnn3-c2ccccc2)CC1,-10% (inactive)
12,CC(C)(C)c1ccc(-c2noc(C(=O)NN)n2)cc1,-2.97% (inactive)
13,NS(=O)(=O)c1ccc(NC(=O)COC(=O)CN2C(=O)C3CC=CCC3C2=O)cc1 (configuration not stated),-21.8% (inactive)
14,Cn1cc(C(=O)c2ccc(F)cc2)cc1-c1nc2ccccc2n1C,65.4% (inactive)
15,Cn1cc(C(=O)c2ccccc2)cc1-c1nc2ccccc2n1C,24.3% (inactive)
16,O=C(COC(=O)c1ccccn1)Nc1ccc2c(c1)OCCO2,-1.75% (inactive)
17,CNC(=O)COc1ccc(Nc2nnc(-c3ccc(C)c(S(N)(=O)=O)c3)c3ccccc23)cc1,3.37% (inactive)
18,CC(=O)c1ccc(NC(=O)C(C)OC(=O)c2cccc(-n3cnnn3)c2)cc1 (configuration not stated),-2.06% (inactive)
19,CCOC(=O)c1cn(Cc2ccc(Cl)cc2Cl)c2cc(C)nn2c1=O,-10.3% (inactive)

row,SMILES,inhibition
1,COc1ccc(-c2cn(Cc3cccc(OC)c3)nn2)cc1,-1.15% (inactive)
2,CCCCCc1ccc(-c2cn(Cc3ccc(C)cc3)nn2)cc1,2.43% (inactive)
3,CCN(C(=O)COC(=O)c1cc(-c2ccc3cc(OC)ccc3c2)nc2ccccc12)C1CCS(=O)(=O)C1 (configuration not stated),12.4% (inactive)
4,CN1N=C(/C=C/c2ccccc2)CCC1=O,-6.09% (inactive)
5,COC1C(OC(=O)c2ccc(C)[nH]2)C(O)C(Oc2ccc3c(O)c(NC(=O)c4ccc(O)c(CC=C(C)C)c4)c(=O)oc3c2Cl)OC1(C)C (configuration not stated),-2.53% (inactive)
6,Cc1c(O)ccc2c(O)c(NC(=O)c3ccc4c(c3)CCC(C)(C)O4)c(=O)oc12,1.87% (inactive)
7,COc1ccc([C@H]2CC(=O)C=C(c3cccc(CO)c3)C2)cc1,-3.53% (inactive)
8,COc1cc(NC(=O)C/C(C)=N/NC(=O)Cc2ccccc2)c(OC)cc1Cl,9.08% (inactive)
9,COc1cc(NC(=O)C/C(C)=N/NC(=O)c2cccc(O)c2)c(OC)cc1Cl,-0.8% (inactive)
10,COc1ccc(NS(=O)(=O)c2ccc(NC(=O)C3CCCO3)cc2)cc1 (configuration not stated),-9.85% (inactive)
11,COc1cccc(C2(C)NC(=O)N(CC(=O)Nc3ccc(N4CCOCC4)cc3)C2=O)c1 (configuration not stated),-10% (inactive)
12,CCCCOc1cccc(C(=O)Nc2ccc(NC(=O)c3cccs3)cc2)c1,2.91% (inactive)
13,Cn1c(CNc2ccc(O)cc2)nc2ccccc21,-0.5% (inactive)
14,Cc1ccccc1NCc1nc2ccccc2n1C,2.8% (inactive)
15,CC(=O)Nc1ccc(S(=O)(=O)Nc2ccc(N3CCOCC3)cc2)cc1,1.49% (inactive)
16,CC(=O)Nc1ccc(N2CCCCC2)cc1,1.6% (inactive)
17,O=C(O)c1cccc(N2C(=O)C3C4C=CC(C4=C(c4ccccc4)c4ccccc4)C3C2=O)c1 (configuration not stated),4.23% (inactive)
18,CC(=O)C[C@@H](O)CC(=O)[C@@H]1OC(=O)CCCCCCCCc2ccccc21,0.55% (inactive)
19,CCC(C)(C)NC(=O)C(c1ccncc1)N(Cc1ccc(C)cc1)C(=O)c1csnn1 (configuration not stated),-0.23% (inactive)
